High-throughput results deposited in PubChem BioAssay by National Center for Advancing Translational Sciences (NCATS).
A selection: hits, their analogues and other compounds. The true share with any hit is near 9.9%.
KB-3-1 cytotox: kills parental KB-3-1 adenocarcinoma cells | KB-3-1 viability, CellTiter-Glo ATP luminescence, 72 h | AID 1347075 | Potency, µM (highest dose often 46.1 µM), usual class: cytotoxic | 1.4% of 400,000 active; note: potency is the fitted concentration of half-maximal effect; % is set by controls: 0 for no effect and ±100 for the full control effect; nearly all actives have a fitted effect of over 60% in size
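Parental KB-3-1 viability, qHTS format: 72 h compound exposure, 37 °C; CellTiter-Glo; media-only wells and DMSO plates as controls; concentration-effect fits on corrected data.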
KB-V1 cytotox: kills drug-selected multidrug resistant KB-V1 cells; KB-V1 MDR cells viability, CellTiter-Glo, 72 h; Potency, µM (titrated, usually from 46.1 µM), hits mostly cytotoxic; 3.4% of 400,000 active; note: potency is the fitted concentration of half-maximal effect; % is set by controls: 0 for no effect and ±100 for the full control effect; nearly all actives have a fitted effect of over 60% in size
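Drug-selected KB-V1 cells, grown in DMEM lacking phenol red with 10% FBS, receive compound titrations; after three days at 37 degrees C, surviving cell ATP is quantified by CellTiter-Glo luminescence and responses normalized and curve-fitted.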
IL-1B inflam inh: inhibitors of inflammasome signaling (IL-1 beta secretion); activity change, % at 57.5 µM; THP-1 LPS/ATP IL-1B secretion, AlphaLISA, 16 h; active compounds read low; 4.7% of 360,000 active; in the data active = activity change below about -50%; inconclusive = mostly about -30% to -49%; note: % is set by controls: 0 for no effect and ±100 for the full control effect
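THP-1 cells pretreated 1 hr with compounds (up to 57.5 uM final), then stimulated with LPS (250 ng/mL final) plus ATP (1.25 mM final); secreted IL-1B measured by AlphaLISA after 16 hr, decreased signal indicating inhibition.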
SW480 rerep: inducers of DNA re-replication in SW480 colon cancer cells | SW480 DNA re-replication, Hoechst DNA content imaging, 48 h | Potency, µM (doses to about 46.1 µM), for inactives: at the highest dose re-replication activation, hits mostly activators | 1.8% of 340,000 active | AID 624297; note: potency is the fitted concentration of half-maximal effect; % of control where 0% means no effect; nearly all actives have a fitted effect of over 55% in size
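Image-based DNA-content assay: after two days of treatment, nuclei were labelled with the DNA dye Hoechst and imaged, and hits were compounds raising the count of nuclei showing high fluorescence intensity.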
MCF10A rerep: DNA re-replication induction in MCF 10a cells. MCF 10A DNA re-replication, Hoechst nuclear intensity, 48 h. Potency, µM (highest dose often 46.1 µM), for inactives: at the highest dose activity, positive = re-replication, actives largely listed as activators. 2.9% of 350,000 active; note: potency is the fitted concentration of half-maximal effect; % of control where 0% means no effect; nearly all actives have a fitted effect of over 50% in size
* hit, by the source's call; [ ] = another dose, or the depositor's remark. Unless noted, calls come from the whole dose curve; as a rule, active = well fitted curve in the direction sought with a large enough effect; inconclusive = small, poorly fitted or top-dose-only effect, or another doubt; inactive = no such curve, though single readings can be large; an effect the other way counts as inactive or inconclusive.

Screening C=CCOc1nc2c(c(=O)n(C)c(=O)n2C)n1Cc1ccccc1 returned KB-3-1 cytotox inconclusive, KB-V1 cytotox 8.2µM*, SW480 rerep inconclusive and MCF10A rerep -1%.
For O=C(/C=C/c1ccncc1)c1ccc2c(c1)OCCO2 the results were KB-3-1 cytotox 23µM*, KB-V1 cytotox inconclusive, IL-1B inflam inh -98*, SW480 rerep inconclusive and MCF10A rerep inconclusive.
`C=CCn1c(NCCO)nc2sc3c(c2c1=O)CCC3` gave KB-3-1 cytotox inactive, KB-V1 cytotox inactive, IL-1B inflam inh 20, SW480 rerep -5% and MCF10A rerep 3%.
`COCCNC(=O)C(=O)N/N=C/c1ccccc1C(F)(F)F` gave KB-3-1 cytotox inactive, KB-V1 cytotox inactive, IL-1B inflam inh 23, SW480 rerep 0% and MCF10A rerep -1%.
For COc1cc(C(=O)Oc2cccc(/C=N/NC(=O)c3cc(C)[nH]n3)c2)cc(OC)c1OC the results were KB-3-1 cytotox inactive, KB-V1 cytotox inactive, IL-1B inflam inh -21, SW480 rerep 1% and MCF10A rerep 3%.
`Fc1ccc(-n2cc(CNCCc3cccnc3)c(-c3ccccc3Cl)n2)cc1` gave KB-3-1 cytotox inconclusive, KB-V1 cytotox inconclusive, IL-1B inflam inh -76*, SW480 rerep -5% and MCF10A rerep 16%.
Screening COc1ccc(OC)c(NC(=O)c2nc(S(=O)(=O)Cc3ccccc3)ncc2Cl)c1 returned KB-3-1 cytotox 4.1µM*, KB-V1 cytotox inconclusive, IL-1B inflam inh -102*, SW480 rerep inconclusive and MCF10A rerep 1.6µM*.
`NC(Cc1ccc(Cl)cc1)c1csc(Nc2ccc(C(F)(F)F)cn2)n1` (stereo not given) gave KB-3-1 cytotox inactive, KB-V1 cytotox inconclusive and IL-1B inflam inh -67*.
Screening CCc1nc2ccc(C(=O)NCCN3CCOCC3)cn2c1N(C)Cc1ccc(OC)cc1 returned KB-3-1 cytotox inactive, KB-V1 cytotox inactive and IL-1B inflam inh -9.
Screening CC(C)C(c1nnnn1Cc1ccccc1)N(CCCO)Cc1cc2cc3c(cc2[nH]c1=O)OCO3 (stereo not given) returned KB-3-1 cytotox inactive, KB-V1 cytotox inactive, IL-1B inflam inh -60*, SW480 rerep 0% and MCF10A rerep 1%.
For O=C(Nc1nc2ccc(F)cc2s1)c1ccc([N+](=O)[O-])o1 the results were KB-3-1 cytotox inconclusive, KB-V1 cytotox inconclusive and IL-1B inflam inh -101*.
CC(=O)Nc1ccc(CN2CCN(CC=C(C)C)C(CCO)C2)cc1 (stereo not given) was read as KB-3-1 cytotox inactive, KB-V1 cytotox inactive, IL-1B inflam inh 1, SW480 rerep 0% and MCF10A rerep 0%.
`COc1ccc(NC(=O)Cn2c3ccc(OC)cc3c3nc4n(c(=O)c32)CCS4)cc1` gave KB-3-1 cytotox inactive, KB-V1 cytotox inconclusive, IL-1B inflam inh 14, SW480 rerep 12% and MCF10A rerep inconclusive.
For COC(=O)CSc1nc2ccc(NC(=O)c3ccccc3C(=O)N3CCOCC3)cc2s1 the results were KB-3-1 cytotox inactive, KB-V1 cytotox inconclusive, IL-1B inflam inh -65*, SW480 rerep -4% and MCF10A rerep 1%.
For COc1cccc(C2c3c(-c4cc(Cl)c(C)cc4O)n[nH]c3C(=O)N2Cc2cccnc2)c1 (stereo not given) the results were KB-3-1 cytotox inactive, KB-V1 cytotox inactive, IL-1B inflam inh inconclusive, SW480 rerep 4% and MCF10A rerep 23%.
For CNC(=S)N/N=C/c1ccc(-c2cc([N+](=O)[O-])ccc2Cl)o1 the results were KB-3-1 cytotox 7.3µM*, KB-V1 cytotox inactive, IL-1B inflam inh -14, SW480 rerep -5% and MCF10A rerep 4%.
For COc1ccc(N(C)S(=O)(=O)c2cccc(C(=O)Nc3nc4ccccc4[nH]3)c2)cc1 the results were KB-3-1 cytotox inconclusive, KB-V1 cytotox 16µM*, IL-1B inflam inh inconclusive, SW480 rerep inconclusive and MCF10A rerep inconclusive.
O=C(Nc1ccc(S(=O)(=O)Nc2ccc(F)cc2)cc1)c1ccc(CN2CCOCC2)cc1 was read as KB-3-1 cytotox 3.7µM*, KB-V1 cytotox inconclusive, IL-1B inflam inh inconclusive, SW480 rerep inconclusive and MCF10A rerep inconclusive.
`CN(c1ccccc1)S(=O)(=O)c1cccc(C(=O)Nc2ccc3c(c2)CCC3)c1` gave KB-3-1 cytotox inconclusive, KB-V1 cytotox 5.8µM*, IL-1B inflam inh 0, SW480 rerep inconclusive and MCF10A rerep -21%.
